{"source": "PubChem BioAssay (NCI)", "note": "Compounds without any hit were thinned out: in the full panel of roughly 83,000, 20% have a hit.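 The endpoint reported here, percent growth, reads 100 for growth as untreated, 0 for no net growth and -100 for all cells dead.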 Activity calls are given as the source filed them.", "data": [{"system": "MCF7 breast", "test": "NCI-60 one-dose screen, 48 h (100 = growth as untreated, 0 = no growth, -100 = all killed)", "conditions": "10 µM unless noted", "protocol": "Growth inhibition of the MCF7 human tumor cell line is measured as a screen for anti-cancer activity. Cells are grown in 96 well plates and exposed to the test compound for 48 hours. Compounds are tested at a single concentration, which is 10^-5 M for most compounds. The reported endpoint is percent growth (GI% or GIPRCNT), where numbers from 0 - 100% represent growth inhibition, and numbers from -100% - 0 represent cell death. For example, a value of 40 represents 60% growth inhibition. A value of 0 means no net growth occurred over the course of the experiment. A value of -40 indicates 40% of cells at the beginning of the experiment died by the end of the experiment. A value of -100 means all cells are dead at the end of the experiment.\nNCI-60 Human Tumor Cell Lines Screen was performed using the standard one-dose NCI protocol, which is described in more detail at https://dtp.cancer.gov/discovery_development/nci-60/default.htm.\nCompounds with GIPRCNT values below 10 were considered active. Activity score was based on GIPRCNT using the following formula: […]\nScore is 0 for GIPRCNT values of 100 or above, 50 for GIPRCNT values of 0, and 100 for GIPRCNT values of -100.", "values": [{"smiles": "CCCCCC(=O)Oc1ccc(/C(=C(/C)Cc2ccc(OC)cc2)c2ccc(OCCCN(C)C)cc2)cc1", "growth": "20.1% (inactive)"}, {"smiles": "C=C(C)[C@@H]1CC[C@]2(C(=O)N3CCN(C)CC3)CC[C@]3(C)[C@H](CC[C@@H]4[C@@]5(C)CC[C@H](OCCC#N)C(C)(C)[C@@H]5CC[C@]43C)[C@@H]12", "growth": "77.7% (inactive)"}, {"smiles": "O=C1/C=C/[C@@H](O)[C@@H]2C[C@@H](O)C[C@H]2/C=C/CCC[C@H](CCc2ccc3ncccc3c2)O1", "growth": "2.74% (active)"}, {"smiles": "CCN(c1ccccc1)S(=O)(=O)c1cc([N+](=O)[O-])ccc1Cl", "growth": "52.6% (inactive)"}, {"smiles": "O=C(O)c1ccc(NCc2cn(-c3ccc(C(F)(F)F)cc3)nc2-c2ccc(C(=O)O)cc2)cc1", "growth": "96% (inactive)"}, {"smiles": "NCCCCCCNc1cc(-c2cccc(OC(F)(F)F)c2)nc2ccc(N3CCCC3)cc12", "growth": "-72.6% (active)"}, {"smiles": "COc1ccc2c(c1)C(=O)CC(c1ccccc1OC)O2", "note": "(stereo not given)", "growth": "83.8% (inactive)"}, {"smiles": "CCOC(=O)c1cc(C(=O)c2ccc(OC)c(OC)c2)n2c1ccc1ccccc12", "growth": "80% (inactive)"}, {"smiles": "Nc1c(S(=O)(=O)O)cc2c3c(cccc13)C(=O)OC2=O", "growth": "94.8% (inactive)"}, {"smiles": "CC(=O)[C@H]1CCC/C=C/[C@@H]2C[C@H](O)C[C@H]2[C@H](O)/C=C/C(=O)O1", "growth": "3.81% (active)"}, {"smiles": "Cc1cnc(C(=O)Nc2nc3ccc(S(=O)(=O)Nc4ccc(C(C)(C)C)cc4)cc3[nH]2)cn1", "growth": "22.4% (inactive)"}, {"smiles": "O=C(CCN1CCCC1)Nc1ccc2c(Nc3ccc(F)cc3)c3ccccc3nc2c1", "growth": "-19.9% (active)"}, {"smiles": "CC(C)c1ccc(Nc2ccc3c(OCCCN4CCN(C)CC4)cccc3n2)cc1", "growth": "18.2% (inactive)"}, {"smiles": "C=C1C(=O)O[C@H]2[C@H]1CC/C(COC(=O)NCc1c[nH]c3ccc(F)cc13)=C\\CC[C@@]1(C)O[C@@H]21", "growth": "22.4% (inactive)"}, {"smiles": "O=C1Nc2cc(-c3cccc([N+](=O)[O-])c3)ccc2/C1=C/c1ccc[nH]1", "growth": "16% (inactive)"}, {"smiles": "CC(Oc1ccc(C(=O)O)cc1C(F)(F)F)c1ccc(Oc2ccccc2)cn1", "note": "(stereo not given)", "growth": "89.5% (inactive)"}, {"smiles": "CCCCCCOc1ccc(/C=N/Nc2cc(C)nc3ccc(Cl)cc23)cc1", "growth": "-66.6% (active)"}, {"smiles": "CN1CCN(CCNc2nccc(-c3c(-c4cccc(O)c4)nc4sccn34)n2)S1(=O)=O", "growth": "71.3% (inactive)"}, {"smiles": "COc1cc(CC(=O)c2ccc(O)c(OC)c2)ccc1O", "growth": "96.9% (inactive)"}, {"smiles": "O=C1Nc2cc(Cl)ccc2/C1=C\\c1c(-c2ccc(F)cc2)nc2ccccn12", "growth": "2.1% (active)"}, {"smiles": "CCOC(=O)Oc1c(OC)cc(C(=O)c2ccc(OC)c(O)c2OC)cc1OC", "growth": "19.5% (inactive)"}, {"smiles": "Cn1ccc2c1CC1CN(Cc3ccco3)C(=O)C1C2C(=O)O", "note": "(stereo not given)", "growth": "95.7% (inactive)"}, {"smiles": "Cc1ccc(-n2c3c(c(-c4ccccc4)c2-c2ccccc2)C2=NCCN2C=N3)cc1", "growth": "86.8% (inactive)"}, {"smiles": "COc1cc2c(=O)n(CCN)c3c4cc5c(cc4ccc3c2cc1OC)OCO5", "growth": "17.6% (inactive)"}, {"smiles": "O=C(/C=C(/C=C/c1coc2ccccc12)OB(F)F)/C=C/c1coc2ccccc12", "growth": "82.8% (inactive)"}, {"smiles": "CCCCCCNC(=O)Oc1ccc(/C(=C(\\C)c2ccccc2)c2ccc(OCCCN(C)C)cc2)cc1", "growth": "21.3% (inactive)"}, {"smiles": "CCN(CC)CCn1c(=O)c2cc(OC)c(OC)cc2c2ccc3cc4c(cc3c21)OCO4", "growth": "16.1% (inactive)"}, {"smiles": "CN1CCN(C(=O)[C@]23CCC(C)(C)C[C@H]2C2=CC[C@@H]4[C@@]5(C)C/C(=C/c6ccncc6)C(=O)C(C)(C)[C@@H]5CC[C@@]4(C)[C@]2(C)CC3)CC1", "growth": "18.1% (inactive)"}, {"smiles": "O=C(Cc1ccc(/C=C/C(=O)c2ncc[nH]2)cc1)Nc1ccc(Cl)cc1", "growth": "13% (inactive)"}, {"smiles": "CCC(=O)Oc1ccc(/C(=C(\\C)c2ccccc2)c2ccc(OCCN3CCCCC3)cc2)cc1", "growth": "24.2% (inactive)"}, {"smiles": "CC(Sc1nc2sc3c(c2c(=O)n1-c1ccc(Cl)cc1)CCCC3)C(=O)Nc1nc(-c2ccc(Br)cc2)cs1", "note": "(stereo not given)", "growth": "91.8% (inactive)"}, {"smiles": "CCc1ccc(CNc2ccc(N3CCOCC3)c(C(=O)O)c2)cc1", "growth": "86.2% (inactive)"}, {"smiles": "O=C1C=CC(=O)N1c1cccc(Cl)c1", "growth": "112% (inactive)"}, {"smiles": "COC(=O)C1=C(C(=O)ON)C2C=CC1(C(Cc1ccccc1)Nc1ccccc1)O2", "note": "(stereo not given)", "growth": "83.3% (inactive)"}, {"smiles": "CCC(CC)NCC(C)(C)O", "growth": "97.9% (inactive)"}, {"smiles": "CCSCC1CC(O)(c2ccccc2)CC(c2ccc(F)cc2)O1", "note": "(stereo not given)", "growth": "-11.3% (active)"}, {"smiles": "CC(=O)c1cc2c(N)c(C(=O)Nc3cccc4ccncc34)sc2nc1C", "growth": "83.7% (inactive)"}, {"smiles": "CCCNC(=O)Oc1ccc(/C(=C(\\C)c2ccccc2)c2ccc(OCCCN(C)C)cc2)cc1", "growth": "21.7% (inactive)"}, {"smiles": "CC1=CCC(OC(=O)C(C)(O)CCC(O)(C(=O)OC2(C)C=CC(O)(C(C)C)CC2)C(C)C)(C(C)C)CC1", "note": "(stereo not given)", "growth": "97.9% (inactive)"}, {"smiles": "Nc1ccccc1NC(=O)c1ccc(-n2nc(-c3ccccc3)c3ccccc32)cc1", "growth": "57.1% (inactive)"}]}]}
